Laboratory results: PubChem BioAssay
For some assays here: Measured potencies and affinities stand elsewhere. Active and inactive are the calls of the source. Unless noted, the rule behind the calls is not given here.

Legend:
[1] = antimalarial activity against Dd2 strain (AID 2302;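 active = growth inhibition above 50% at the single 2 µM test dose, taken to imply half-maximal potency below 2 µM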;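 note: 0% = DMSO untreated growth and 100% = chloroquine plus artemisinin killed control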); settings: P. falciparum Dd2 in RBCs, LDH growth readout, 72 h; at 2 µM; stronger effect = higher value
[2] = HepG2 cytotoxicity, primary screen, cytotoxicity control for P. falciparum antimalarial project, cell-based, ATP luminescence (AID 2303;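 active = inhibition above 50%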;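 note: 0% = DMSO wells and 100% = digitonin-killed cells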); settings: HepG2 viability, 24-48 h, at 10 µM, stronger effect = higher value
[3] = target: L-lactate dehydrogenase (Plasmodium falciparum (isolate CDC / Honduras)) (UniProt Q27743); assay: PfLDH activity inhibition – cell lysate, 3D7 strain, counter-screen for P. falciparum growth inhibition project (AID 2304);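 note: 0% = vehicle and 100% = reference inhibitor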; settings: P. falciparum 3D7 crude extract, LDH APAD/NBT absorbance; at 2 µM; stronger effect = higher value
L-lactate dehydrogenase (Plasmodium falciparum (isolate CDC / Honduras)), sequence (Q27743 whole entry, looked up): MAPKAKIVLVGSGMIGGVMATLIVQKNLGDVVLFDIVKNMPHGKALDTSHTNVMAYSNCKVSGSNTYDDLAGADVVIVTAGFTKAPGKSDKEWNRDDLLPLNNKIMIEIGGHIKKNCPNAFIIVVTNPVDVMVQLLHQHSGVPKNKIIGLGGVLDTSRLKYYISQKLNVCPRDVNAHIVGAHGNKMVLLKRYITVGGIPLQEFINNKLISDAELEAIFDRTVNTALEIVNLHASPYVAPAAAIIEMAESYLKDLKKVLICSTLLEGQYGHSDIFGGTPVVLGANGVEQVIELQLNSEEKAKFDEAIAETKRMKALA

[4] = inhibition of 3D7 malaria parasite growth – strain 3D7 (AID 2306);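 note: 0% = DMSO wells and 100% = chloroquine plus artemisinin control wells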; settings: P. falciparum 3D7 erythrocytic growth, LDH absorbance, 72 h; at 2 µM; stronger effect = higher value
[5] = target: Calcium-dependent protein kinase 1 (Plasmodium falciparum (isolate 3D7)) (UniProt P62344); assay: PfCDPK1 kinase inhibitors, biochemical, TCAMS library (AID 1159585; cut-off not given, nearly all actives have IC50 up to about 0.98 µM;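 note: inhibitors leave more ATP so luminescence rises with inhibition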); settings: recombinant PfCDPK1, Kinase-Glo ATP depletion luminescence
Calcium-dependent protein kinase 1 (Plasmodium falciparum (isolate 3D7)), sequence (P62344 whole entry, looked up): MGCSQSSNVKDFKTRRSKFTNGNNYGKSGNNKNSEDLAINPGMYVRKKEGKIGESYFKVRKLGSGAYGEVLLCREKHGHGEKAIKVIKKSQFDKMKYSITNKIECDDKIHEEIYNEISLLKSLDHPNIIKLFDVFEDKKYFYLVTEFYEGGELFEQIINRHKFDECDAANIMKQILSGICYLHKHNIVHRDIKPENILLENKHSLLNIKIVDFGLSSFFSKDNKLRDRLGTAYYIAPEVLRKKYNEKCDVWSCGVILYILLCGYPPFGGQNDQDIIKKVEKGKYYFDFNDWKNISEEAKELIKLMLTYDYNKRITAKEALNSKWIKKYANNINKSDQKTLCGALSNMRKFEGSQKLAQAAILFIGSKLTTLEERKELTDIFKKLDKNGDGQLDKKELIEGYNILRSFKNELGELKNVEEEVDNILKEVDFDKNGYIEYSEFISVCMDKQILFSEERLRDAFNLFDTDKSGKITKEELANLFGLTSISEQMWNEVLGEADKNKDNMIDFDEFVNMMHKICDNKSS

[6] = target: Plasmodium falciparum protein kinase 6 (PK6, PF3D7_1337100) (UniProt Q8IDW1); assay: PfPK6 kinase inhibitors, biochemical, TCAMS library (AID 1159586); settings: recombinant PfPK6, Kinase-Glo ATP depletion luminescence
Plasmodium falciparum protein kinase 6 (PK6, PF3D7_1337100), sequence (Q8IDW1 1-305): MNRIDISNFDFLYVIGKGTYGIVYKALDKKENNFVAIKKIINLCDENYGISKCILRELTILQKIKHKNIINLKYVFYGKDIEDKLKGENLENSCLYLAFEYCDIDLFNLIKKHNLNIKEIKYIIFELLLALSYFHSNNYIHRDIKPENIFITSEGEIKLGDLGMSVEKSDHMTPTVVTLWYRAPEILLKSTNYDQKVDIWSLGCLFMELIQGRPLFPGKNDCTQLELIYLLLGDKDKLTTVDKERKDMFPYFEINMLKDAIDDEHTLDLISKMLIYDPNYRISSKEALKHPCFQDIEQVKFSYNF

[7] = target: Protein kinase 7 (PK7), Plasmodium falciparum 3D7 (PF3D7_0213400) (UniProt Q7YTF7); assay: inhibition of Plasmodium PK7 catalytic activity – biochemical, TCAMS antimalarial set, Kinase-Glo luminescence (AID 1159587); settings: recombinant PfPK7, Kinase-Glo ATP depletion luminescence
Protein kinase 7 (PK7), Plasmodium falciparum 3D7 (PF3D7_0213400), sequence (Q7YTF7 1-343): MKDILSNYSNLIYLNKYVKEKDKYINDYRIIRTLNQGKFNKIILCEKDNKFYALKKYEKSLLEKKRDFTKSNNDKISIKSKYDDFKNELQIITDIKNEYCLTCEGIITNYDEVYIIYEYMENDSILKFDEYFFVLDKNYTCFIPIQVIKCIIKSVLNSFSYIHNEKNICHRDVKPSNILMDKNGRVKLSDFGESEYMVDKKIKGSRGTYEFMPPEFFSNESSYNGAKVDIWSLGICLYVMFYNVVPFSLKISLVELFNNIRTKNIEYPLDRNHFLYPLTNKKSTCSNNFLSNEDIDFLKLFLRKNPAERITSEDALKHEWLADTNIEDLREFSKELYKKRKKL

[8] = target: Calcium-dependent protein kinase 4 (Plasmodium falciparum (isolate 3D7)) (UniProt Q8IBS5); assay: PfCDPK4 kinase inhibitors, biochemical, TCAMS library (AID 1159588; cut-off not given, nearly all actives have IC50 up to about 0.91 µM); settings: recombinant PfCDPK4, Kinase-Glo ATP depletion luminescence
Calcium-dependent protein kinase 4 (Plasmodium falciparum (isolate 3D7)), sequence (Q8IBS5 whole entry, looked up): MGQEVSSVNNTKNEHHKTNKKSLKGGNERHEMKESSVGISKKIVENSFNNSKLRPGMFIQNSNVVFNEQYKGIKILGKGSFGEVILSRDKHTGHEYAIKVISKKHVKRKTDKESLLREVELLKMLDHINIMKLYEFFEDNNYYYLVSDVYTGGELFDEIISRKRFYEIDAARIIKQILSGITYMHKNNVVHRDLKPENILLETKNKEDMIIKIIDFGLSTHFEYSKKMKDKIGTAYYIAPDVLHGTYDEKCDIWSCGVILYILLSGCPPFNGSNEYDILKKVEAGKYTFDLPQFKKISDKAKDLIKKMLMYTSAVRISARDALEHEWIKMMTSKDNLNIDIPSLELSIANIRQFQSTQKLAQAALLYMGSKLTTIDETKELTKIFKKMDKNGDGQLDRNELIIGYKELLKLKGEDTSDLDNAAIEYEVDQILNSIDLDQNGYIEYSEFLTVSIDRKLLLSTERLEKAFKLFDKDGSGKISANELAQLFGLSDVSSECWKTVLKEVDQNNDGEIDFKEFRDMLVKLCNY

CN1CCC(C(=O)N(Cc2ccc(-c3ccc(CNCCc4ccccc4)cn3)cc2)C2CCN(Cc3ccccc3)CC2)CC1
inactive: inhibition [2] 24% | inhibition [3] -6% | outcome [5] | outcome [6] | outcome [7] | outcome [8]
active: growth inhibition [1] 99% | growth inhibition [4] 100%

O=C(NCCCCN1CCN(c2cccc3c2CCCC3)CC1)c1ccc(NC(=O)c2ccc(Cl)cc2)cc1
active: growth inhibition [1] 85% | growth inhibition [4] 101%
inactive: inhibition [2] 35% | inhibition [3] 3% | outcome [5] | outcome [6] | outcome [7] | outcome [8]

COc1ccc(-c2cc(-c3ccc(S(C)(=O)=O)cc3)cnc2N)cn1
inactive: inhibition [2] 5% | inhibition [3] 0% | outcome [5] | outcome [6] | outcome [7] | outcome [8]
active: growth inhibition [1] 99% | growth inhibition [4] 94%

Cc1cccc(C(=O)Nc2ccnc(N3CCC(N(C)Cc4ccccc4)CC3)c2)c1
active: growth inhibition [4] 93%
inactive: growth inhibition [1] 2% | inhibition [2] 12% | inhibition [3] -1% | outcome [5] | outcome [6] | outcome [7] | outcome [8]

NC(N)=NN=CC(=O)Nc1cc([N+](=O)[O-])cc([N+](=O)[O-])c1
active: growth inhibition [4] 100%
inactive: growth inhibition [1] -2% | inhibition [2] -5% | inhibition [3] -4% | outcome [5] | outcome [6] | outcome [7] | outcome [8]

Cn1cncc1CCN(Cc1ccc(-c2ccc(C(F)(F)F)cc2)cc1)C(=O)Cn1c(CCc2cccc(F)c2F)cc(=O)c2cccnc21
inactive: inhibition [2] 44% | inhibition [3] -2% | outcome [5] | outcome [6] | outcome [7] | outcome [8]
active: growth inhibition [1] 97% | growth inhibition [4] 100%

O=C(/C=C/c1ccc(Cl)c(Cl)c1)NCCCCCN1CCC(NC(=O)Nc2cc(Cl)ccc2Cl)CC1
inactive: growth inhibition [1] 31% | inhibition [3] 0% | outcome [5] | outcome [6] | outcome [7] | outcome [8]
active: inhibition [2] 99% | growth inhibition [4] 99%

CS(=O)(=O)c1cccc(-c2cnc3[nH]cc(-c4ccc(C(=O)O)cc4)c3c2)c1
inactive: inhibition [2] 6% | inhibition [3] -2% | outcome [5] | outcome [6] | outcome [7] | outcome [8]
active: growth inhibition [1] 100% | growth inhibition [4] 99%

COCCCNC(=S)NN=C(C)c1ccccn1
active: growth inhibition [1] 99% | inhibition [2] 55% | growth inhibition [4] 100%
inactive: inhibition [3] 3% | outcome [5] | outcome [6] | outcome [7] | outcome [8]

O=C(NCCNc1noc(-c2sccc2Br)n1)c1ccc(Cl)cc1
inactive: growth inhibition [1] 1% | inhibition [2] -5% | inhibition [3] 2% | outcome [5] | outcome [6] | outcome [7] | outcome [8]
active: growth inhibition [4] 93%

CCN(CC)CCN(Cc1ccc(-c2ccc(C(F)(F)F)cc2)cc1)C(=O)Cn1c(CCc2cccc(F)c2F)nc(=O)c2ccccc21
active: growth inhibition [1] 60% | growth inhibition [4] 97%
inactive: inhibition [2] 49% | inhibition [3] -3% | outcome [5] | outcome [6] | outcome [7] | outcome [8]

O=C(NC1CCC(N2CCN(c3cccc4[nH]ccc34)CC2)CC1)c1cc2cccnc2[nH]1 (stereo not given)
active: growth inhibition [1] 85% | growth inhibition [4] 99%
inactive: inhibition [2] 9% | inhibition [3] -2% | outcome [5] | outcome [6] | outcome [7] | outcome [8]

COc1ccc2nccc([C@@H](O)CN3CCC(NCc4ccc5sc(=O)[nH]c5c4)CC3)c2c1
inactive: growth inhibition [1] -3% | inhibition [2] 1% | inhibition [3] -3% | outcome [5] | outcome [6] | outcome [7] | outcome [8]
active: growth inhibition [4] 98%

Cc1ccc2nc(-c3ccccc3Nc3ccnc4cc(-c5nccs5)ccc34)[nH]c2c1
inactive: inhibition [2] 40% | inhibition [3] -5% | outcome [5] | outcome [6] | outcome [7] | outcome [8]
active: growth inhibition [1] 100% | growth inhibition [4] 101%

COc1ccccc1CCNC(=O)c1cc(Br)cc(N2CCN(c3ccncc3)CC2)c1
active: growth inhibition [4] 84%
inactive: growth inhibition [1] 32% | inhibition [2] 38% | inhibition [3] 4% | outcome [5] | outcome [6] | outcome [7] | outcome [8]

COc1ccc(-c2nc(NC(=O)CS(=O)(=O)c3ccc(F)cc3)sc2C)cc1
inactive: inhibition [2] 20% | inhibition [3] -3% | outcome [5] | outcome [6] | outcome [7] | outcome [8]
active: growth inhibition [1] 99% | growth inhibition [4] 100%

CC(C)CNC(=O)c1ccnc(-c2ccc(CNC3Cc4ccccc4C3)cc2)c1
inactive: growth inhibition [1] 29% | inhibition [2] 25% | inhibition [3] -5% | outcome [5] | outcome [6] | outcome [7] | outcome [8]
active: growth inhibition [4] 99%

CC(C)n1c(CC2CCN(CC3CCN(C(=O)/C=C/c4ccc(Cl)c(Cl)c4)CC3)CC2)nc2ccccc21
inactive: growth inhibition [1] 23% | inhibition [2] 19% | inhibition [3] -3% | outcome [5] | outcome [6] | outcome [7] | outcome [8]
active: growth inhibition [4] 101%

O=C(NC1CCCCC1)c1csc(C2CCCN(C(=O)c3ccc(O)c(-c4cccc(C(F)(F)F)c4)c3)C2)n1 (stereo not given)
active: growth inhibition [1] 85% | growth inhibition [4] 96%
inactive: inhibition [2] 8% | inhibition [3] 5% | outcome [5] | outcome [6] | outcome [7] | outcome [8]

COc1ccc(NC(=O)/C=C/c2ccc(-c3ccc(-c4noc(C)n4)cc3)cc2)cc1OCCN(C)C
inactive: growth inhibition [1] 31% | inhibition [2] 14% | inhibition [3] -3% | outcome [5] | outcome [6] | outcome [7] | outcome [8]
active: growth inhibition [4] 81%

COc1ccccc1N1CCN(CCCCNC(=O)c2ccc(NC(=O)c3cc4ccccc4o3)cc2)CC1
active: growth inhibition [4] 84%
inactive: growth inhibition [1] 2% | inhibition [2] 9% | inhibition [3] -1% | outcome [5] | outcome [6] | outcome [7] | outcome [8]

COc1ccc2nccc([C@@H](O)CN3CCC(NCc4cc5ccccc5nn4)CC3)c2c1
active: growth inhibition [4] 94%
inactive: growth inhibition [1] 16% | inhibition [2] 5% | inhibition [3] -1% | outcome [5] | outcome [6] | outcome [7] | outcome [8]

COc1cccc(-c2cc(C(F)(F)F)n3ncc(C(=O)Nc4cc(Cl)ccc4O)c3n2)c1
active: growth inhibition [1] 99% | growth inhibition [4] 99%
inactive: inhibition [2] -9% | inhibition [3] 5% | outcome [5] | outcome [6] | outcome [7] | outcome [8]

Cc1cc(F)ccc1Oc1nc(Nc2ccc(N3CCOCC3)c(F)c2)nc2c1S(=O)(=O)CCC2
inactive: inhibition [2] 10% | inhibition [3] 0% | outcome [5] | outcome [6] | outcome [7] | outcome [8]
active: growth inhibition [1] 98% | growth inhibition [4] 96%

O=C(O)c1cccc2c(-c3ccncc3)cccc12
inactive: growth inhibition [1] 1% | inhibition [2] 29% | inhibition [3] -1% | outcome [5] | outcome [6] | outcome [7] | outcome [8]
active: growth inhibition [4] 97%

CN(C)Cc1cc(Nc2ccnc3cc(Cl)ccc23)ccc1O
active: growth inhibition [1] 100% | growth inhibition [4] 100%
inactive: inhibition [2] 36% | inhibition [3] -3% | outcome [5] | outcome [6] | outcome [7] | outcome [8]

CCCCNc1cc(C)nc(NCc2ccccc2)n1
inactive: growth inhibition [1] 37% | inhibition [2] 23% | inhibition [3] 3% | outcome [5] | outcome [6] | outcome [7] | outcome [8]
active: growth inhibition [4] 97%

O=c1cc(NC[C@H]2CCC[C@@H]2NC2CCCc3c2[nH]c2ccccc32)[nH]c2ccccc12 (stereo not given in full)
active: growth inhibition [4] 101%
inactive: growth inhibition [1] 25% | inhibition [2] 6% | inhibition [3] -6% | outcome [5] | outcome [6] | outcome [7] | outcome [8]

NC(=NCCCc1ccccc1)c1cccc(C(N)=NCCCc2ccccc2)n1
inactive: growth inhibition [1] -1% | inhibition [2] 44% | inhibition [3] -6% | outcome [5] | outcome [6] | outcome [7] | outcome [8]
active: growth inhibition [4] 98%

Cc1cc(N[C@@H](Cc2ccccc2)C(=O)Nc2ccccc2)nc(NCCc2cccnc2)n1
active: growth inhibition [1] 57% | growth inhibition [4] 95%
inactive: inhibition [2] 32% | inhibition [3] -3% | outcome [5] | outcome [6] | outcome [7] | outcome [8]

O=C(/C=C/c1ccc(Cl)c(Cl)c1)NCCCCCN1CCC(CCCNC(=O)Nc2ccc(C(F)(F)F)cc2)CC1
inactive: growth inhibition [1] 19% | inhibition [2] -2% | inhibition [3] -7% | outcome [5] | outcome [6] | outcome [7] | outcome [8]
active: growth inhibition [4] 91%

O=C(Nc1ccc(Cl)c(Cl)c1)Nc1ccc2c(c1)CCNCC2
active: growth inhibition [4] 86%
inactive: growth inhibition [1] 37% | inhibition [2] 13% | inhibition [3] -1% | outcome [5] | outcome [6] | outcome [7] | outcome [8]

Cc1nc(N)nc(N)c1CCCOc1ccccc1Br
inactive: growth inhibition [1] 5% | inhibition [3] 5% | outcome [5] | outcome [6] | outcome [7] | outcome [8]
active: inhibition [2] 53% | growth inhibition [4] 97%

CC(Oc1ccc(C(=O)c2ccc(F)cc2)cc1)C(=O)N1CCc2ccccc21 (stereo not given)
active: growth inhibition [1] 95% | growth inhibition [4] 95%
inactive: inhibition [2] 9% | inhibition [3] 1% | outcome [5] | outcome [6] | outcome [7] | outcome [8]

CCOc1ccc2c(NN=Cc3ccc(OC)c(OC)c3)cc(C)nc2c1
inactive: inhibition [2] 22% | inhibition [3] 2% | outcome [5] | outcome [6] | outcome [7] | outcome [8]
active: growth inhibition [1] 58% | growth inhibition [4] 100%

Cc1ccc(Nc2nc(C)cc(NC3CCCC3)n2)cc1
inactive: inhibition [2] 33% | inhibition [3] 0% | outcome [5] | outcome [6] | outcome [7] | outcome [8]
active: growth inhibition [1] 89% | growth inhibition [4] 100%

O=C(/C=C/c1ccc(Cl)c(Cl)c1)NCCCCCN1CCC(c2[nH]nc(-c3ccccc3)c2Br)CC1
active: inhibition [2] 100% | growth inhibition [4] 95%
inactive: growth inhibition [1] 23% | inhibition [3] 1% | outcome [5] | outcome [6] | outcome [7] | outcome [8]

CC(C)CCN1CCC(Oc2ccc(NC(=O)c3ccco3)cc2Cl)CC1
active: growth inhibition [1] 93% | growth inhibition [4] 95%
inactive: inhibition [2] 1% | inhibition [3] 3% | outcome [5] | outcome [6] | outcome [7] | outcome [8]

COc1ccc(-c2cncc(-c3ccc(OC)c(OC)c3)n2)cc1OC
inactive: inhibition [2] 6% | inhibition [3] 6% | outcome [5] | outcome [6] | outcome [7] | outcome [8]
active: growth inhibition [1] 90% | growth inhibition [4] 95%

Cc1[nH]c(C)c(-c2ccc(Oc3ccc(Cl)cc3Cl)cc2)c(=O)c1Br
active: growth inhibition [1] 94% | growth inhibition [4] 98%
inactive: inhibition [2] 3% | inhibition [3] -5% | outcome [5] | outcome [6] | outcome [7] | outcome [8]
